Assay results as given in PubChem BioAssay AID1259421 (Broad Institute, 2018).
“And” between values parts separate entries of the source, which are not always exact repeats. Equal values may be shown once. About 610 (9.5%) of roughly 6,400 compounds were called active. This is one part of a sample in which actives are shown more often than they occur. Unmarked numbers belong to inactive results. Cut-off read from the data, not from the text of the source: active = activity change below about -70%; inconclusive = no clear call, values can overlap the other calls; inactive = above that.

test: T. gondii ME49Luc in HeLa cells, luciferase assay, 72 h, no IFN-y (AID 1259421); details: active compounds read low, concentration not given here

| SMILES | activity change, negative = inhibition |
| --- | --- |
| CN(C)c1ccc(C(=C2C=CC(=[N+](C)C)C=C2)c2ccc(N(C)C)cc2)cc1 | -90.8% (active) and -81% (active) |
| CC(C)[C@H](CO)Nc1nc(Nc2ccc(C(=O)O)c(Cl)c2)c2ncn(C(C)C)c2n1 | 13% and 1.51% |
| C[C@H](NC(=O)/C(C#N)=C/c1cccc(Br)n1)c1ccccc1 | -73.9% (active) |
| CC(C)(C)Cn1c(N)nc2ccc(-c3[nH]c(C(C)(C)C)nc3-c3ccc(F)cc3)nc21 | -83.7% (active) |
| CN(C)C1C(=O)C(C(N)=O)C(=O)C2(O)C(=O)C3C(=O)c4c(O)ccc(Cl)c4C(O)C3CC12 (stereo not drawn) | 321% |
| CCOC(=O)[C@H](C)C[C@@H](Cc1ccc(-c2ccccc2)cc1)NC(=O)CCC(=O)O | 5.47% |
| Cn1cc(C(=O)[C@@H]2CCc3nc[nH]c3C2)c2ccccc21 | 3.43% |
| C#Cc1cccc(Nc2ncnc3cc(OC)c(OCCCCCCC(=O)NO)cc23)c1 | -82.6% (active) |
| Oc1ccc(-c2nc(-c3ccc(F)cc3)c(-c3ccncc3)[nH]2)cc1 | -91.7% (active) and -92.7% (active) |
| COc1ccc(Cl)cc1C(=O)NCCc1ccc(C(=O)O)cc1 | 10.3% |
| Nc1ncnc2nc[nH]c12 | 5.62% |
| CCCCCCCCCCC(CO)CCCCCCCC (stereo not drawn) | 7.89% |
| N[C@@H]1c2cccnc2[C@H](OC(=O)N2CCC(n3c(=O)[nH]c4ncccc43)CC2)CC[C@H]1c1cccc(F)c1F | -1.69% |
| O=C(/C=C\n1cnc(-c2cc(C(F)(F)F)cc(C(F)(F)F)c2)n1)NNc1cnccn1 | -78.8% (active) |
| CCO[C@@H](Cc1ccc(OCCc2ccc(OS(C)(=O)=O)cc2)cc1)C(=O)O | 11% |
| CC(=O)c1c(O)c(C)c(O)c2c1OC1=CC(=O)C(C(C)=O)C(=O)[C@@]12C (stereo partly drawn) | 16.8% |
| CC(C)=CCC/C(C)=C/C=C/C(C)=C/C=C/C(C)=C/C=C/C=C(C)/C=C/C=C(C)/C=C/C=C(\C)CCC=C(C)C | -16.2% |
| O=C(O)CO.[NH2-].[NH2-].[Pt+2] | -0.913% |
| S=c1nc[nH]c2[nH]ncc12 | -6.21% |
| Cn1cnc(=N)c2[nH]cnc21 | 11% |
| CC1(C)S[C@H]2[C@@H](NC(=O)[C@@H](NC(=O)N3CCN(S(C)(=O)=O)C3=O)c3ccccc3)C(=O)N2[C@@H]1C(=O)O | 5.45% |
| NC(=O)c1ccc(-c2nc(-c3ccc4c(c3)OCCO4)c(-c3ccccn3)[nH]2)cc1 | 25.7% and -23.2% |
| CC1(O)C(O)C(CO)OC1n1ccc(N)nc1=O (stereo not drawn) | 27.1% |
| CC(C)C1CCC(C(=O)N[C@@H](Cc2ccccc2)C(=O)O)CC1 (stereo partly drawn) | -3.8% |

| SMILES | activity change, negative = inhibition |
| --- | --- |
| CCN(CC)CCOCCOC(=O)C(CC)(CC)c1ccccc1 | 22.3% |
| N=[N+]=CC(=O)CC[C@H](N)C(=O)O | 0.432% |
| COc1ccc(-c2coc3cc(O)ccc3c2=O)c(OC)c1 | 11.6% |
| COc1cc([C@@H]2c3cc4c(cc3[C@H](O)[C@H]3COC(=O)[C@H]23)OCO4)cc(OC)c1OC | -64.9% |
| Nc1nc(NCCc2ccc(O)cc2)nc2nc(-c3ccco3)nn12 | -78.9% (active) and -90.1% (active) |
| COc1nc(N)nc2c1ncn2[C@@H]1O[C@H](CO)[C@@H](O)[C@@H]1O | -2.56% and 14.5% |
| COc1ccc(C(=O)CCC(=O)O)c2ccccc12 | 2.31% |
| CC(C)Nc1nc2cc(Cl)c(Cl)cc2n1[C@H]1O[C@@H](CO)[C@H](O)[C@@H]1O | -13.6% |
| CC(C)C[C@H](NC(=O)[C@@H](Cc1c[nH]c2ccccc12)NC(=O)[C@H](Cc1ccc(O)cc1)NC(=O)[C@H](CO)NC(=O)[C@H](Cc1c[nH]c2ccccc12)NC(=O)[C@H](Cc1cnc[nH]1)NC(=O)[C@@H]1CCC(=O)N1)C(=O)N[C@@H](CCCN=C(N)N)C(=O)N1CCC[C@H]1C(=O)NCC(N)=O | -22.2% |
| COc1ccccc1N1CCN(CCCCNC(=O)c2ccc3ccccc3c2)CC1 | -12.8% |
| N#C/C(=C1/SCC(c2ccccc2Cl)S1)n1ccnc1 (stereo not drawn) | 12.5% |
| Fc1ccc(C2CCNCC2COc2ccc3c(c2)OCO3)cc1 (stereo not drawn) | 28.3% |
| Nc1ncnc2c1c(-c1cnc3[nH]ccc3c1)nn2C1CCCC1 | -82.4% (active) |
| COc1ccc2c(c1)OCC(Cc1ccc(OC)c(OC(C)=O)c1)C2=O (stereo not drawn) | -72% (active) |
| COc1cc2nc(N3CCCN(C)CC3)nc(NC3CCN(Cc4ccccc4)CC3)c2cc1OC | -91.5% (active) |
| C[C@]12CC[C@@H]3c4ccc(O)cc4CC[C@H]3[C@@H]1C[C@@H](O)[C@@H]2O | -0.302% |
| CCCCCCCCCCCCCCCCCCOC[C@H](COP(=O)(O)OCC[N+](C)(C)C)OC | 5.04% |
| O=C(O)/C=C/c1ccc(-c2ccc(O)c(C34CC5CC(CC(C5)C3)C4)c2)cc1 | -96.6% (active) |
| Cc1cc(OCCN2CCOCC2)nn1-c1ccc2ccccc2c1 | 13.6% |
| CCCCCCCCCCCCCCCCCCc1ccc(C(=O)/C=C/C(=O)O)cc1 | 11.8% |
| CCCCC(=O)N(Cc1ccc(-c2ccccc2-c2nn[nH]n2)cc1)[C@H](C(=O)O)C(C)C | -0.624% and 4.63% |
| O=C1NC(=O)C2(CCOc3ccc(F)cc32)N1 (stereo not drawn) | 17.5% |
| O=C(O)CC(=O)C(=O)O | 21.8% |
| C#C[C@]1(O)CC[C@H]2[C@@H]3CCC4=CC(=O)CC[C@@H]4[C@H]3CC[C@@]21C | -67.2% |
